In the library only some 32% were active in any assay of this set; here they are far more common.
CYP2C19 inh: inhibitors of human CYP2C19 | CYP2C19 Supersomes, luciferin-H EGE luminescence, 30 min | inhibition, % at 5 µM | hit rate 21% among 96,000 | P33261;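 active = CYP2C19 inhibition above a set limit at 5 µM in the primary screen, cut at about 50% in these data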;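 note: plate controls were negative control wells for no effect and 2.5 mM tranylcypromine positive control for full effect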
CYP2C19 activ: increases human CYP2C19 enzyme activity; AID 1025; 96,000 tested, under 10 active; activation factor at 5 µM; recombinant CYP2C19, luciferin-H EGE luminescence; active compounds read high; 0 = fully inhibited enzyme, 1 = untreated enzyme;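 active = activation factor of at least 2 at 5 µM in the primary screen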;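 note: 0 = wells with 2.5 mM tranylcypromine and 1 = vehicle-only wells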
PostGolgi ctrl: growth of the yeast control strain, post-Golgi counter-screen; efflux-deficient yeast background strain, growth absorbance A615, 16 h; inhibition, % at 10 µM; hit rate 5% among 98,000; AID 738
PostGolgi yeast: growth inhibition of a yeast mutant, post-Golgi transport screen. post-Golgi transport phenotypic cell assay. inhibition, % at 10 µM. hit rate 0.9% among 98,000. AID 739;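 note: yeast cells grown in 1536-well plates; yeast grown about 18 h at 30C before absorbance read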
CYP2C9 act: CYP2C9 (human) activation | activation factor at 5 µM | hit rate 1.4% among 96,000 | P11712 | AID 1024 | recombinant CYP2C9, luciferin-H conversion, luminescence; active compounds read high; factor 1 = untreated enzyme, 0 = blocked;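 active = activation factor of 2 or more for CYP2C9 at a 5 µM dose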;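 note: 0 = sulfaphenazole-blocked wells and 1 = vehicle-only wells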
Target sequence (P11712 whole entry, looked up): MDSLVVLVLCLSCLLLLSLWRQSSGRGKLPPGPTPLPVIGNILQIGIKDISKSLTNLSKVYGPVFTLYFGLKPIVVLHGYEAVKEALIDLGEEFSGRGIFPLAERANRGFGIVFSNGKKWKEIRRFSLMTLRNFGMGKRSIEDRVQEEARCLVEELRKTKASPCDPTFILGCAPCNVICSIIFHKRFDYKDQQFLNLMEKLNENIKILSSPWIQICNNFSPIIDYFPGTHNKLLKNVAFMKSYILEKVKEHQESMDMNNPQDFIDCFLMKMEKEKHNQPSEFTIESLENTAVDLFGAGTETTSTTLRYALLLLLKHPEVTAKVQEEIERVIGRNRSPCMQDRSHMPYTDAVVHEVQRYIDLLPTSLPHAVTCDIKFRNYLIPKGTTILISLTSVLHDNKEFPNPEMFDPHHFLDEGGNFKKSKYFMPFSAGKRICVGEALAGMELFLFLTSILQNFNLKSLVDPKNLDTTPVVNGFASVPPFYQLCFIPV
CYP2C9 inhib: human CYP2C9 inhibition | P11712 | CYP2C9 Supersomes, luciferin-H conversion, luminescence | inhibition, % at 5 µM | hit rate 20% among 96,000;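 active = blocking of liver enzyme CYP2C9 beyond about 50% at 5 µM, limit read from the data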
Active calls of the source: *; . = not tested or not shown. Cut-off read from the data, not from the text of the source, unless noted: active = inhibition above about 30%; inactive = the rest.

SMILES	CYP2C19 inh	CYP2C19 activ	PostGolgi ctrl	PostGolgi yeast	CYP2C9 act	CYP2C9 inhib
Cc1cc(N2CCN(c3cccc(C(F)(F)F)c3)CC2)n2ncnc2n1	21	0.8	17	1	1.8	-76
O=C(C(c1ccccc1)c1ccccc1)N1CCN(Cc2ccncc2)CC1	44	0.6	14	-5	0.1	88*
CC(=O)c1ccc(NC2=C(N3CCOCC3)C(=O)c3ccccc3C2=O)cc1	61*	0.4	34*	1	0.5	48
COC(=O)c1ccc(-c2nc(-c3cccs3)no2)cc1	91*	0.1	-7	-3	0.6	40
CCn1c(SCC(=O)Nc2nc(-c3ccccc3)cs2)nnc1-c1ccccc1	94*	0.1	58*	9	0	96*
Cc1cc(N/C=C/C(=O)c2cccc3ccccc23)no1	57*	0.4	23	-8	1.3	-33
COc1cccc(NC(=O)CSc2nc3n[nH]c(C)c3c(=N)n2-c2cccc(OC)c2)c1	88*	0.1	-4	-1	0.2	80*
Cc1ccc(C(=O)NC(C)CCc2ccccc2)cc1[N+](=O)[O-] (configuration not stated)	37	0.6	5	-6	0.7	28
CCn1c(SCC(=O)NNC(=O)c2ccccc2)nnc1-c1ccncc1	-13	1.1	4	-3	1.1	-8
CNc1oc(Cc2ccccc2)nc1S(=O)(=O)c1ccc(Cl)cc1	50	0.5	17	-4	0.8	22
O=C(CCCn1c(=S)[nH]c2ccccc2c1=O)NCc1ccco1	7	0.9	9	2	1.1	-11
COC(=O)CNC(=O)CN1C(=O)N(c2cccc(Cl)c2)C(N(O)C(=O)Nc2cccc(Cl)c2)C1(C)C (configuration not stated)	17	0.8	-1	19	0.8	21
CCOC(=S)N/C(=N\S(=O)(=O)c1ccccc1)c1ccccc1	.	.	-7	-1	.	.
COc1ccc(C(=O)Nc2cccnc2)cc1S(=O)(=O)N1CCOCC1	2	1	-4	-10	1.1	-14
CCOC(=O)C(=CNc1ncccc1C)C(=O)OCC	.	.	7	-2	.	.
O=C(NCc1ccc(N2CCCC2=O)cc1)Nc1cccc(Cl)c1	59*	0.4	-5	2	0.3	72*
CCOc1ccc2nc(NC(NC(C)=O)(C(=O)OC)C(F)(F)F)sc2c1 (configuration not stated)	58*	0.4	-5	-6	0.9	6
CC1CCN(C(=O)Nc2cccc(NC(=O)N3CCC(C)CC3)c2)CC1	36	0.6	30*	-2	0.7	35
CCOc1cc(C#N)c(NC(=O)CSc2nnnn2-c2ccc(OC)cc2)cc1OCC	4	1	0	-3	0.9	5
CC1=CCC(C(=O)O)(C(=O)N/N=C/c2cccs2)C(c2ccc(F)cc2)C1 (configuration not stated)	8	0.9	5	-5	0.3	67*
CCOC(=O)COc1ccc(S(=O)(=O)Nc2cccc(SC)c2)cc1	88*	0.1	-9	5	0.2	78*
Cc1ccccc1-n1ncc2c(SCC(=O)N3c4ccccc4CC3C)ncnc21 (configuration not stated)	34	0.7	0	-9	0.4	62*
CCC(=O)Nc1nnc(-c2ccc(OC)cc2)o1	7	0.9	11	11	1	4
Cc1cc(C)n(CC(O)COc2cccc(OCC(O)Cn3nc(C)cc3C)c2)n1 (configuration not stated)	48	0.5	0	-1	0.7	29
COc1ccc2c(c1OC)C(=O)OC2Nc1ccccc1S(=O)(=O)C(F)F (configuration not stated)	-26	1.3	-3	2	1.1	-11
SMILES	CYP2C19 inh	CYP2C19 activ	PostGolgi ctrl	PostGolgi yeast	CYP2C9 act	CYP2C9 inhib
Cc1ccc(NC(=O)COC(=O)c2ccc3c(c2)NC(=O)C2CCCN32)cc1C (configuration not stated)	18	0.8	-2	11	1.1	-7
COc1ccc(Nc2nc(-c3sc(NC(C)=O)nc3C)cs2)cc1	82*	0.2	-2	-7	0.2	81*
O=C(Nc1ccccc1)c1ccc(CSc2ncccn2)cc1	44	0.6	9	-2	0.6	43
O=C(CSc1nnc(CNc2cccc(Cl)c2)o1)OC1CCCCC1	29	0.7	31*	25	0.6	39
Cc1c(Cl)cccc1NC(=S)NNc1ncc(C(F)(F)F)cc1Cl	91*	0.1	8	-1	2.2*	-116
CCOC(=O)c1[nH]c2ccc(F)cc2c1NC(=O)CCN1CCSCC1	15	0.8	-8	1	0.8	23
O=C(NC1CC2CCCC(C1)N2CC(=O)N1CCCc2ccccc21)C1CCCCC1 (configuration not stated)	.	.	2	3	.	.
